Source: PubChem BioAssay (EPA / NIEHS)
“And” between values parts separate entries of the source, which are not always exact repeats. Equal entries are not always repeated. Inconclusive results are not listed. Some compounds were tested as several samples or in several runs, with calls that do not always agree. The source made the active and inactive calls. How the source made its calls, unless noted: active means hit-call score of the fitted dose curve at least 0.9, where 1 is the maximum; inactive means score below 0.9.

What was measured:
[1] = read-out: TIMP metallopeptidase inhibitor 2 (TIMP2), TIMP2 (gene 7077); experiment: BSK_KF3CT_TIMP2: BioMAP Diversity Plus: KF3CT Assay for TIMP metallopeptidase inhibitor 2 (TIMP2) Biomarker Activity (AID 2283071); details: primary human keratinocytes with fibroblasts; actives raise or lower the signal
In short: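 Cells: human keratinocytes co-cultured with foreskin fibroblasts. Treat with chemical, 24 h. Measure TIMP-2 by ELISA; fit curves bidirectionally vs DMSO baseline.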

[2] = read-out: C-C motif chemokine 2 (Homo sapiens) (UniProt P13500); experiment: BSK_KF3CT_MCP1: BioMAP Diversity Plus: KF3CT Assay for Monocyte Chemoattractant Protein 1 (MCP1/CCL2) Biomarker Activity (AID 2283073); details: primary human keratinocytes with fibroblasts; actives raise or lower the signal
In short: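 Human keratinocyte–foreskin fibroblast co-culture; MCP-1 measured by ELISA 24 h after dosing. Bidirectional fit vs DMSO; cytotoxicity tracked by SRB total protein in parallel cultures.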

[3] = read-out: Matrix Metallopeptidase 9 (MMP9), MMP9 (gene 4318); experiment: BSK_KF3CT_MMP9: BioMAP Diversity Plus: KF3CT Assay for Matrix Metallopeptidase 9 (MMP9) Biomarker Activity (AID 2283074); details: primary human keratinocytes with fibroblasts; actives raise or lower the signal;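 further: MMP9 protein level quantified by ELISA in the co-culture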
In short: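 Human keratinocyte and foreskin fibroblast co-culture exposed to chemicals for 24 h; MMP9 biomarker measured by ELISA, bidirectional fitting relative to DMSO; cytotoxicity tracked by SRB total protein staining in parallel cultures.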

[4] = read-out: urokinase plasminogen activator (uPA), PLAU (gene 5328); experiment: BSK_KF3CT_uPA: BioMAP Diversity Plus: KF3CT Assay for urokinase plasminogen activator (uPA) Biomarker Activity (AID 2283075); details: primary human keratinocytes with fibroblasts; actives raise or lower the signal
In short: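 Primary human keratinocyte/foreskin fibroblast co-culture exposed to chemical; uPA measured by ELISA at 24 h. Bidirectional fit versus DMSO, with parallel SRB total-protein staining for cytotoxicity.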

[5] = read-out: CD40, CD40 (gene 958); experiment: BSK_LPS_CD40: BioMAP Diversity Plus: LPS Assay for CD40 Biomarker Activity (AID 2283076); details: primary human HUVEC with PBMC; actives raise or lower the signal
In short: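 HUVEC plus PBMC co-culture stimulated with LPS; CD40 quantified by ELISA 24 h after compound dosing. Fitting was bidirectional relative to DMSO. SRB staining of parallel cultures flagged overt cytotoxicity.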

[6] = read-out: E-selectin (Homo sapiens) (UniProt P16581); experiment: BSK_LPS_Eselectin: BioMAP Diversity Plus: LPS Assay for Eselectin Biomarker Activity (AID 2283077); details: primary human HUVEC with PBMC; actives raise or lower the signal
In short: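 Human umbilical vein endothelial cells co-cultured with PBMC under LPS stimulation; cell-surface E-selectin measured by ELISA 24 h after dosing. Change in either direction versus DMSO, with SRB total-protein staining in parallel cultures for cytotoxicity.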

[7] = read-out: Interleukin-8 (IL8), CXCL8 (gene 3576); experiment: BSK_LPS_IL8: BioMAP Diversity Plus: LPS Assay for Interleukin-8 (IL8) Biomarker Activity (AID 2283078); details: primary human HUVEC with PBMC; actives raise or lower the signal
In short: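 Human umbilical vein endothelial cells co-cultured with PBMC, LPS-stimulated, exposed to compound for 24 h. IL-8 quantified by ELISA; fitted in both directions against DMSO, with SRB total-protein staining of parallel cultures for cytotoxicity.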

[8] = BSK_LPS_SRB: Viability Assessment in the BioMAP Diversity Plus: LPS Assay (AID 2283079); details: primary human HUVEC with PBMC;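 further: total protein by sulforhodamine B absorbance as a cytotoxicity measure; measured one day after compound addition; fitted in both directions against DMSO so loss or gain of signal counts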
In short: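 Co-culture of human umbilical vein endothelial cells and PBMC, read 24 h after dosing. Total protein by 0.1% SRB staining after 10% TCA fixation, absorbance at 560 nm; bidirectional fit against DMSO.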

[9] = read-out: Interleukin-1 alpha (IL1a), IL1A (gene 3552); experiment: BSK_LPS_IL1a: BioMAP Diversity Plus: LPS Assay for Interleukin-1 alpha (IL1a) Biomarker Activity (AID 2283080); details: primary human HUVEC with PBMC; actives raise or lower the signal
In short: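 Human umbilical vein endothelial cells co-cultured with PBMC and stimulated with LPS; IL-1a measured by ELISA 24 h after dosing. Bidirectional fitting against DMSO; cytotoxicity checked by SRB staining in parallel cultures.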

[10] = read-out: Monocyte Chemoattractant Protein-1 (MCP1), CCL2 (gene 6347); experiment: BSK_LPS_MCP1: BioMAP Diversity Plus: LPS Assay for Monocyte Chemoattractant Protein-1 (MCP1) Biomarker Activity (AID 2283081); details: primary human HUVEC with PBMC; actives raise or lower the signal
In short: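 Human umbilical vein endothelial cells co-cultured with PBMC, LPS-stimulated; secreted MCP-1 measured by ELISA 24 h after compound addition. Bidirectional curve fitting against DMSO baseline; SRB total-protein staining in parallel cultures for cytotoxicity.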

[11] = BSK_LPS_PGE2: BioMAP Diversity Plus: LPS Assay for Prostaglandin E2 (PGE2) Biomarker Activity (AID 2283082); details: primary human HUVEC with PBMC; actives raise or lower the signal
In short: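 LPS-activated HUVEC/PBMC co-culture; cmpd dosed, 24 h; PGE2 by ELISA; bidirectional fit vs DMSO; SRB (0.1%, TCA-fixed, 560 nm) in parallel plates for overt cytotox.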

[12] = read-out: Macrophage colony-stimulating factor (MCSF), CSF1 (gene 1435); experiment: BSK_LPS_MCSF: BioMAP Diversity Plus: LPS Assay for Macrophage colony-stimulating factor (MCSF) Biomarker Activity (AID 2283083); details: primary human HUVEC with PBMC; actives raise or lower the signal
In short: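 HUVEC–PBMC co-culture, M-CSF measured by ELISA 24 h after chemical dosing. Fitted in both directions relative to DMSO as negative control; overt cytotoxicity assessed by SRB total-protein staining in parallel cultures.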

[13] = read-out: Tissue Factor, F3 (gene 2152); experiment: BSK_LPS_TissueFactor: BioMAP Diversity Plus: LPS Assay for Tissue Factor Biomarker Activity (AID 2283084); details: primary human HUVEC with PBMC; actives raise or lower the signal
In short: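 Human umbilical vein endothelial cells co-cultured with PBMC were dosed with compound. Cell-surface CD142 was measured by ELISA 24 h later. Activity was fitted bidirectionally against DMSO, with SRB total-protein staining in parallel cultures for cytotoxicity.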

[14] = read-out: Tumor necrosis factor (Homo sapiens) (UniProt P01375); experiment: BSK_LPS_TNFa: BioMAP Diversity Plus: LPS Assay for Tumour Necrosis Factor alpha (TNFa) Biomarker Activity (AID 2283085); details: primary human HUVEC with PBMC; actives raise or lower the signal
In short: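 Read-out is ELISA of TNFa in primary human endothelial cell–PBMC co-cultures at 24 h after compound. Activity in either direction was fitted against DMSO.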

[15] = read-out: Vascular cell adhesion molecule 1 (VCAM1), VCAM1 (gene 7412); experiment: BSK_LPS_VCAM1: BioMAP Diversity Plus: LPS Assay for Vascular cell adhesion molecule 1 (VCAM1) Biomarker Activity (AID 2283086); details: primary human HUVEC with PBMC; actives raise or lower the signal
In short: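 HUVEC + PBMC co-culture, LPS system; compound 24 h; VCAM-1 by ELISA; bidirectional fit vs DMSO control; parallel SRB (0.1%, TCA-fixed, 560 nm) for cytotoxicity.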

[16] = read-out: CD38, CD38 (gene 952); experiment: BSK_SAg_CD38: BioMAP Diversity Plus: SAg Assay for CD38 Biomarker Activity (AID 2283087); details: primary human HUVEC with PBMC; actives raise or lower the signal
In short: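 Human HUVEC plus PBMC co-culture stimulated with superantigen; CD38 measured by ELISA 24 h after chemical dosing. Fluorescence read-out, bidirectional fit against DMSO; cytotoxicity tracked in parallel by SRB and Alamar Blue.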

[17] = read-out: CD40, CD40 (gene 958); experiment: BSK_SAg_CD40: BioMAP Diversity Plus: SAg Assay for CD40 Biomarker Activity (AID 2283088); details: primary human HUVEC with PBMC; actives raise or lower the signal
In short: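 HUVEC plus PBMC co-culture, superantigen-activated, with CD40 read by ELISA 24 h after dosing. Curves fitted in both directions against DMSO. Overt cytotoxicity checked by parallel SRB total-protein staining.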

[18] = read-out: CD69, CD69 (gene 969); experiment: BSK_SAg_CD69: BioMAP Diversity Plus: SAg Assay for CD69 Biomarker Activity (AID 2283089); details: primary human HUVEC with PBMC; actives raise or lower the signal;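 further: cell surface CD69 protein quantified by ELISA with fluorescence detection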
In short: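 Endothelial/PBMC co-culture; chemical added; 24 h incubation; CD69 ELISA with fluorescence detection; bidirectional fit vs DMSO.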

[19] = read-out: Monocyte Chemoattractant Protein-1 (MCP1), CCL2 (gene 6347); experiment: BSK_SAg_MCP1: BioMAP Diversity Plus: SAg Assay for Monocyte Chemoattractant Protein-1 (MCP1) Biomarker Activity (AID 2283090); details: primary human HUVEC with PBMC; actives raise or lower the signal
In short: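 MCP-1 levels in the endothelial–PBMC SAg co-culture were quantified by ELISA at 24 h post-dosing; both increases and decreases versus DMSO scored. Cytotoxicity monitored by SRB total protein in parallel cultures.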

[20] = read-out: E-selectin (Homo sapiens) (UniProt P16581); experiment: BSK_SAg_Eselectin: BioMAP Diversity Plus: SAg Assay for Eselectin Biomarker Activity (AID 2283091); details: primary human HUVEC with PBMC; actives raise or lower the signal
In short: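 Human umbilical vein endothelial cells co-cultured with peripheral blood mononuclear cells, SAg system. E-selectin is measured by ELISA 24 h after dosing and fitted bidirectionally against DMSO. Cytotoxicity is checked by SRB staining of parallel cultures.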

[21] = read-out: Monokine induced gamma interferon (MIG), CXCL9 (gene 4283); experiment: BSK_SAg_MIG: BioMAP Diversity Plus: SAg Assay for Monokine induced gamma interferon (MIG) Biomarker Activity (AID 2283092); details: primary human HUVEC with PBMC; actives raise or lower the signal
In short: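 Measures CXCL9 protein by ELISA in a human vascular primary-cell co-culture (umbilical vein endothelium with PBMC) 24 h after chemical addition. Activity is scored up or down from the DMSO control.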

[22] = BSK_SAg_PBMCCytotoxicity: PBMC Cytotoxicity Assessment in the BioMAP Diversity Plus: SAg Assay (AID 2283093); details: primary human HUVEC with PBMC;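 further: PBMC superantigen activated with SEB plus TSST-1 one hour after compound addition; PBMC viability measured as Alamar Blue reduction fluorescence at 546/580 nm; fitted both ways against DMSO so a hit may be loss or gain of signal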
In short: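 HUVEC/PBMC co-culture; PBMC exposed to chemical 1 h before SEB and TSST-1 activation (20 ng/mL each), incubated 90 h, then Alamar Blue 6 h, fluorescence 546/580 nm. Bidirectional fit versus DMSO baseline.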

[23] = read-out: Interleukin-8 (IL8), CXCL8 (gene 3576); experiment: BSK_SAg_IL8: BioMAP Diversity Plus: SAg Assay for Interleukin-8 (IL8) Biomarker Activity (AID 2283094); details: primary human HUVEC with PBMC; actives raise or lower the signal
In short: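 ELISA read-out of IL-8 in a primary human vascular co-culture (umbilical vein endothelium plus PBMC), taken 24 h after compound addition. Values derive from bidirectional fits against DMSO negative controls.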

[24] = BSK_SAg_Proliferation: Cell Proliferation Assessment in the BioMAP Diversity Plus: SAg Assay (AID 2283095); details: primary human HUVEC with PBMC;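 further: relative cell number as total protein by SRB absorbance in sub-confluent culture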
In short: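 Cells (endothelium plus PBMC, human primary) were dosed with chemical, cultured 96 h, fixed in 10% TCA and stained with 0.1% SRB. Absorbance at 560 nm gave relative protein, fitted bidirectionally relative to DMSO.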

[25] = BSK_SAg_SRB: Viability Assessment in the BioMAP Diversity Plus: SAg Assay (AID 2283096); details: primary human HUVEC with PBMC;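 further: cells read one day after compound addition; hits may be either gain or loss of signal compared with DMSO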
In short: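 Human umbilical vein endothelial cells co-cultured with PBMC, read 24 h after compound dosing. Total protein measured by sulforhodamine B staining (0.1% SRB after 10% TCA fixation, absorbance 560 nm); bidirectional fit versus DMSO baseline.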

[26] = molecular target: bovine Estrogen Receptor (ER), ESR1 (gene 407238) (UniProt P49884); experiment: NVS_NR_bER: NovaScreen (NVS) Nuclear Receptor Binding Assay for bovine Estrogen Receptor (ER) (AID 2283345; active means hit-call score of the fitted dose curve at least 0.9, where 1 is the maximum;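 further: actives lower the bound radioligand count which means they displace the ER ligand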)
bovine Estrogen Receptor (ER), ESR1 (gene 407238), sequence (P49884 whole entry, looked up): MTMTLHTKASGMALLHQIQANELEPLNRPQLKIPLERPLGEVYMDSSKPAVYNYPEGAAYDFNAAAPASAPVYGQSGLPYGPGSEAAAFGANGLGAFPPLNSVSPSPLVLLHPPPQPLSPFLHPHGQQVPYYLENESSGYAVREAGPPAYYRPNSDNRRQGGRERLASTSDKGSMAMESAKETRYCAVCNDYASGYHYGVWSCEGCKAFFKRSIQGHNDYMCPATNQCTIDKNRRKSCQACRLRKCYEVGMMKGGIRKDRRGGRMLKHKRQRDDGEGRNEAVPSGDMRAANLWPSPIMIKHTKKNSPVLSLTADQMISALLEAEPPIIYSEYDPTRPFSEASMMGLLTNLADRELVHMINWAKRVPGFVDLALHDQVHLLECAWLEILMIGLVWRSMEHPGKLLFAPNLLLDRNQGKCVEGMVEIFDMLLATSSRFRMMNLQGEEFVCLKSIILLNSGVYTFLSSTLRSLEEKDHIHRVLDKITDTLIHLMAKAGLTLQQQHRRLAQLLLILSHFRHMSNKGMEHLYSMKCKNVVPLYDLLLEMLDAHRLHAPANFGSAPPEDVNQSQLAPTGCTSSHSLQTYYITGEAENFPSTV
In short: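 Scintillation counting of displaced radioligand gave the readout; bovine uterine membrane extract supplied the receptor. Measured 18 h post-dose, normalized to DMSO baseline. Single 25 uM duplicate screen preceded concentration-response follow-up.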

[27] = TOX21_p53_BLA_p2_viability: Viability Assessment in the Tox21 HCT-116 p53 Agonism Beta-lactamase Assay, Phase 2 (AID 2283591; active means hit-call score of the fitted dose curve at least 0.9, where 1 is the maximum;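 further: compound exposure lasted 16 h at 37 °C; actives lower the ATP signal meaning cytotoxicity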)
In short: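 HCT116 p53-bla cells, 4000/well, dosed after 5 h plating (217-fold dilution of DMSO stocks) and incubated 16 h at 37C. Viability taken as cellular ATP by CellTiter-Glo luminescence after 30 min RT; signal loss marks cytotoxicity.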

Measured: AC50

E-selectin (Homo sapiens), sequence (P16581 whole entry, looked up): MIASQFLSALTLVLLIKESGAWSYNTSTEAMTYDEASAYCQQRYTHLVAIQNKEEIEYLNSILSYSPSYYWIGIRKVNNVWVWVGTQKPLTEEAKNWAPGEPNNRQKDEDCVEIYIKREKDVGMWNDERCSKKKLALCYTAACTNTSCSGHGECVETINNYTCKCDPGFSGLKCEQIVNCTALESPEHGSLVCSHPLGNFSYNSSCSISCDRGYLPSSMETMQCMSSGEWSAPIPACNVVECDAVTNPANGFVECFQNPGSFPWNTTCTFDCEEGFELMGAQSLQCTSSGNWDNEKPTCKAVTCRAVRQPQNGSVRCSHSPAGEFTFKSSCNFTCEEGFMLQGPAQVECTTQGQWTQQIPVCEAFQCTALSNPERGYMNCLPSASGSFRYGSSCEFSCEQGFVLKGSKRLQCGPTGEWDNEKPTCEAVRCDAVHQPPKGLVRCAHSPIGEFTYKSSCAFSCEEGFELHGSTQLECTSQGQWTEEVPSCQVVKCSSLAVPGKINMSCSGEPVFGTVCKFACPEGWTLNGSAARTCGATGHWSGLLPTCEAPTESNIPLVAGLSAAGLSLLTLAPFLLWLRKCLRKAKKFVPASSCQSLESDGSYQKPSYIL
Tumor necrosis factor (Homo sapiens), sequence (P01375 whole entry, looked up): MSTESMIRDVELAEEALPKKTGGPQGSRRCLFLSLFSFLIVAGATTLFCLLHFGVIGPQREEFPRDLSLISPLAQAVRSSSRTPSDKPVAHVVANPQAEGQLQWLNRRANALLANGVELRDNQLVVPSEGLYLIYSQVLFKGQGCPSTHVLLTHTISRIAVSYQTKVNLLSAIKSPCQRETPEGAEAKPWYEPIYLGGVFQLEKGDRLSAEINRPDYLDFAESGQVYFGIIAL

[Cd+2].[Cl-].[Cl-]
inactive: [5] | [7] | [8] | [9] | [10] | [11] | [13] | [14] | [21] | [25] | [26]
active: [1] 28.2 µM and 20 µM | [2] 20 µM and 14.1 µM | [3] 16.2 µM and 20.5 µM | [4] 32.6 µM and 35.8 µM | [5] 13.1 µM | [6] 32.8 µM and 35.4 µM | [7] 28.9 µM | [12] 19.5 µM and 31.2 µM | [14] 33 µM | [15] 30 µM and 35.9 µM | [16] 35.3 µM and 15.6 µM | [17] 30.2 µM and 34.7 µM | [18] 32.4 µM and 30.4 µM | [19] 33 µM and 34.4 µM | [20] 32.2 µM and 30.2 µM | [22] 20 µM and 30.4 µM | [23] 34.9 µM and 31.4 µM | [24] 14 µM and 13.4 µM | [27] 67.9 µM and 68.1 µM
